ELG1 DNA repair = inhibitors of ELG1-dependent DNA repair in HEK293T cells; 330,000 tested, 2.3% active; HEK293T ELG1-luciferase reporter, luminescence, 16 h; DNA damage induced by 5-fluorouridine; AID 504467; Potency, µM (titrated, usually from 46.1 µM), for inactives: top-dose activity change, negative = inhibition, most hits filed as inhibitors; also: potency is read from the fitted curve at half-maximal effect; nearly all actives have a fitted effect of over 55% in size
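Quantitative HTS, concentration-response format. 2,000 cells/well co-treated with 5-fluorouridine and compound, 16 hr in 5% CO2 at 37 °C; ONE-Glo luminescence read after 30 min.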
HT1080-NT tox = kills 2HG-producing HT-1080-NT fibrosarcoma cells | 360,000 tested, 1.6% active | HT-1080-NT fibrosarcoma viability, CellTiter-Glo ATP luminescence, 48 h | Potency, µM (doses to about 46.1 µM), for inactives: at the highest dose activity, negative = less viability, hits mostly cytotoxic;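 also: NT is the 2HG producing partner of a matched IDH1 knockdown line; potency is read from the fitted curve at half-maximal effect; 0% = DMSO-treated cells and -100% = media-only wells without cells; nearly all actives have a fitted effect of over 55% in size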
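HT-1080-NT; 750 cells/well; 5% FBS RPMI; 48 h compound, 37 degrees C; CellTiter-Glo luminescence; curve fitting and curve-class assignment.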
DT40 TDP1 CPT = growth inhibition of DT40 Tdp1-/-;hTDP1 cells with camptothecin (screen for TDP1 inhibitors); chicken DT40 Tdp1-/-;hTDP1 cells + 20 nM CPT, ATP luminescence, 48 h; Potency, µM (titrated, usually from 46.2 µM), for inactives: at the highest dose activity change, negative = growth inhibition, most hits filed as inhibitors; 420,000 tested, 12% active; also: potency is read from the fitted curve at half-maximal effect; nearly all actives have a fitted effect of over 55% in size
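Cell growth measured by CellTiter-Glo luminescence after a minimum 48 h, 37 C compound exposure with 20 nM CPT in Tdp1-knockout DT40 cells stably expressing hTDP1, seeded 400/well; qHTS titration format.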
IL1B secr inh = blocks inflammasome-driven IL-1 beta release | activity change, % at 57.5 µM | 360,000 tested, 4.7% active | THP-1 LPS/ATP IL-1B secretion, AlphaLISA, 16 h; hits give low values | AID 743279; in the data active = activity change below about -50%; inconclusive = mostly about -30% to -49%
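THP-1 cells pretreated 1 hr with compounds (up to 57.5 uM final), then stimulated with LPS (250 ng/mL final) plus ATP (1.25 mM final); secreted IL-1B measured by AlphaLISA after 16 hr, decreased signal indicating inhibition.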
HT1080 IDH1KD tx = HT-1080 IDH1 knockdown cell toxicity (counter line) | HT-1080 IDH1 knockdown viability, ATP luminescence, 48 h | Potency, µM (series often up to 46.1 µM), for inactives: at the top dose activity, negative = toxicity, most hits filed as cytotoxic | 360,000 tested, 2% active;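 also: potency is read from the fitted curve at half-maximal effect; 0% = DMSO wells and -100% = cell-free medium wells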
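HT-1080-IDH1KD cells (IDH1 knocked down), 750/well in RPMI with 5% FBS, treated with compound 48 h at 37 degrees C. Viability by CellTiter-Glo luminescence, normalised to DMSO and no-cell wells; concentration-response curves classed.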
TDP1 cell noCPT = qHTS for Inhibitors of human tyrosyl-DNA phosphodiesterase 1 (TDP1): qHTS in cells in absence of CPT | Potency, µM (series often up to 46.2 µM), without a hit: top-dose activity change, negative = growth inhibition, usual class: inhibitors | 420,000 tested, 15% active | DT40 Tdp1-/- hTDP1 cells, no CPT, ATP luminescence, 48 h; also: potency is read from the fitted curve at half-maximal effect; nearly all actives have a fitted effect of over 55% in size
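Luminescent ATP content (CellTiter-Glo) served as the growth readout. Knockout chicken DT40 cells expressing human TDP1 were exposed to compounds without camptothecin for a minimum 48 hr at 37 °C.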
* = called active by the depositor; ? = inconclusive; . = no result given; ! = not confirmed by another sample. Sampled rows, rich in hits. Any-hit rate of the full collection: about 19%. Unless noted, calls follow the shape of the dose curve; as a rule, active = well fitted curve in the direction sought with a large enough effect; inconclusive = small, poorly fitted or top-dose-only effect, or another doubt; inactive = no such curve, though single readings can be large; an effect the other way counts as inactive or inconclusive. Unless noted, % is scaled to controls: 0 for no effect and ±100 for the full control effect.

SMILES | ELG1 DNA repair | HT1080-NT tox | DT40 TDP1 CPT | IL1B secr inh | HT1080 IDH1KD tx | TDP1 cell noCPT
O=C(Nc1ccc(-c2nc3ccccc3c(=O)o2)cc1)c1ccco1 | ? | 11% | 0% | 7 | 2% | 6%
CCOc1ccc(CCNC(=O)c2cc3c(-c4ccc(OC)c(OC)c4)nn(C)c3s2)cc1OCC | . | . | 4.1µM* | . | . | 3.7µM*
O=C(CN1CC=C(c2ccccc2)CC1)NC(=O)NC1CCCCC1 | 3% | 0% | -19% | -6 | -7% | ?
COP(=S)(OC)c1c(C)nn(CCC#N)c1NC(=O)c1ccc(Cl)cc1 | 2% | -14% | 0% | 4 | -14% | -8%
CCCCCCCCCCCCCCCCCC[N+](C)(C)CCC[Si](OC)(OC)OC | . | . | 24µM* | . | . | 12µM*
CCOP(=O)(OCC)/C(C#N)=C/c1ccc(-c2ccc(F)cc2F)o1 | ? | -19% | 15µM* | ? | -12% | ?
O=C(OCC(=O)N1CCCCC1)c1cc(S(=O)(=O)N2CCOCC2)c(Cl)cc1Cl | ? | -1% | 4% | -59* | 3% | 0%
O=C1CNC(c2ccccc2Cl)c2cc(Br)ccc2N1 (centres undefined) | -2% | -19% | -10% | -5 | -6% | 8.2µM*
Cc1cccc(-n2c(O)c(/C=C3/C(c4ccccc4)=Nc4ccccc43)c(=O)[nH]c2=O)c1 | 19% | 16µM* | 2.9µM* | 74 | 5.8µM* | 2.3µM*
O=c1[nH]c(=S)n(C2CCCCC2)c(O)c1/C=N/N1CCOCC1 | 9% | 4% | -1% | 1 | 2% | ?
CN(CC1COc2ccccc2O1)c1nc(-c2cccnc2)nc2ccccc12 (centres undefined) | 16µM* | -15% | 21µM* | ? | -3% | 23µM*
CC(N)C(=O)OC(C)(C)Cc1ccc(Cl)cc1 (centres undefined) | 13% | ? | ? | -12 | -27% | ?
C1CCC2CCCCC2C1 (centres undefined) | ? | 20% | 4% | -5 | -1% | -19%
Cc1ccccc1-n1c(O)c(/C=C2/C(c3ccccc3)=Nc3ccccc32)c(=O)[nH]c1=O | ? | ? | 4.6µM* | ? | ? | 4.6µM*
COc1ccc(CNCCC(c2ccc(OC(C)C)cc2)C(C)C)cc1OC (centres undefined) | -8% | ? | ? | -98* | ? | 16µM*
CCCCCC(=O)N[C@@H](c1ccccc1)[C@@H](O)C(=O)O[C@H]1C[C@@]2(O)[C@@H](OC(=O)c3ccccc3)C3[C@](C)(C(=O)[C@H](O)C(=C1C)C2(C)C)[C@@H](OC1OCC(O)C(O)C1O)C[C@H]1OC[C@@]31OC(C)=O (some centres undefined) | -13% | 2.6µM* | 1.2µM* | 44 | 1.8µM* | 0.58µM*
O=c1[nH]c(=S)n(-c2ccccc2Cl)c(O)c1C=NCCN1CCNCC1 | -7% | 4% | 1% | 4 | 12% | -1%
CC(=O)OC1(c2ccccc2)CCN(C)CC1(C)C (centres undefined) | -5% | -10% | 1% | 11 | 3% | 2%
COc1ccccc1C(=O)C1CCCN(Cc2cnc(C)s2)C1 (centres undefined) | ? | -3% | ? | 19 | -3% | 21µM*
COc1ccc(/C=C/c2nc(-c3ccccc3O)n(-c3ccccc3)n2)cc1OC | . | . | 10µM* | . | . | 10µM*
COc1ccc(CCN(C)Cc2ccncc2)cc1OC | -1% | 18% | -13% | 18 | 12% | -17%
C=CCNC(=S)N1Cc2cc(Br)ccc2-n2nncc2C1 | . | -1% | -20% | -5 | 0% | -21%
O=P(Oc1ccccc1)(Oc1ccccc1)c1ccccc1 | -9% | -2% | ? | -14 | 7% | 16µM*
CCOc1ccc(NC(=O)CN(c2ccc(Cl)cc2C)S(=O)(=O)c2ccccc2)cc1 | . | . | 8.2µM* | . | . | 10µM*
COc1ccc(-n2nnnc2C(c2cccc(OC)c2OC)N2CCC(n3c(=O)[nH]c4ccccc43)CC2)cc1 (centres undefined) | . | ? | 8.2µM* | -22 | ? | 5.2µM*
SMILES | ELG1 DNA repair | HT1080-NT tox | DT40 TDP1 CPT | IL1B secr inh | HT1080 IDH1KD tx | TDP1 cell noCPT
COC(=O)COc1ccc(/C=C2\C(=O)NC(=S)N(c3ccc(C)cc3)C2=O)cc1OC | 21% | 8% | -2% | 11 | 2% | 7%
COc1ccc2cc1Oc1ccc(cc1)C[C@H]1c3cc(c(OC)cc3CCN1C)Oc1c(OC)c(OC)cc3c1[C@H](C2)N(C)CC3 | 5% | 5.8µM* | 5µM*! | -96* | 15µM* | 11µM*!
c1ccc2c(N3CCNCC3)cccc2c1 | . | -29% | 18µM* | ? | ? | ?
O=c1c(C=NCCN2CCNCC2)c(O)n(C2CCCCC2)c(=O)n1C1CCCCC1 | 10% | 20µM* | 16µM* | -61* | ? | ?
COc1ccc(-n2nnnc2C(c2ccnc3ccccc23)N2CCC(n3c(=O)[nH]c4ccccc43)CC2)cc1 (centres undefined) | . | ? | ? | -29 | ? | ?
Cc1ccc(C)c(-n2c(C)nc3ccccc3c2=O)c1 | 0% | ? | ? | 13 | 7% | ?
Cc1ccc(Cn2c(NCCCn3ccnc3)nc3c2c(=O)n(C)c(=O)n3C)cc1 | 0% | -7% | ? | -14 | -7% | ?
CC(=O)CCc1ccccc1 | 15% | 0% | 40% | 8 | 8% | 7%
C=C1CCN([C@@H](Cc2ccccc2)C(=O)Nc2ccc(OC)cc2)S(=O)(=O)c2ccccc21 | . | -1% | ? | -10 | 4% | ?
Cc1ccccc1CN1C(=O)CN=C(c2ccccc2)c2cc(Cl)ccc21 | . | . | ? | . | . | 18µM*
FC(F)(F)Oc1ccc(NC2=NCCCS2)cc1 | 21% | 0% | -21% | 19 | 15% | -24%
Cc1ccsc1C(=O)C1CCCN(Cc2ccccc2O)C1 (centres undefined) | -9% | -14% | -21% | -18 | -8% | ?
CCOC(=O)Cn1cc(/C=N/NC(=O)CC#N)c2ccccc21 | -8% | ? | 7% | -55* | 1% | -20%

Source: PubChem BioAssay
